Many of the other results were omitted from the sample, so hits are more common in it than they were.
IL1B secr inh = qHTS for Inhibitors of Inflammasome Signaling: IL-1-beta AlphaLISA Primary Screen; THP-1 LPS/ATP IL-1B secretion, AlphaLISA, 16 h; active compounds read low; activity change, % at 57.5 µM; actives 4.7% (n = 360,000); in the data active = activity change below about -50%; inconclusive = mostly about -30% to -49%
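Secreted IL-1B measured by AlphaLISA bead assay after 16 h compound exposure of THP-1 cells; compounds (final up to 57.5 uM) added 1 h before LPS (250 ng/mL) and ATP (1.25 mM) stimulation; lower signal means less secretion.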
HT1080NT lethal = qHTS for induction of synthetic lethality in tumor cells producing 2HG: qHTS for the HT-1080-NT fibrosarcoma cell line; HT-1080-NT fibrosarcoma viability, CellTiter-Glo ATP luminescence, 48 h; Potency, µM (doses to about 46.1 µM), inactives show at the top dose activity, negative = less viability, most hits filed as cytotoxic; actives 1.6% (n = 360,000);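 also: NT is the 2HG producing partner of a matched IDH1 knockdown line; potency is read from the fitted curve at half-maximal effect; 0% = DMSO-treated cells and -100% = media-only wells without cells; nearly all actives have a fitted effect of over 55% in size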
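Luminescent CellTiter-Glo readout after 48 hours of compound exposure at 37 degrees C defined viability of HT-1080-NT cells. Activity was normalized to DMSO wells and cell-free media wells; concentration-response curves were fitted and assigned curve classes.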
HT1080 IDH1KD tx = qHTS for induction of synthetic lethality in tumor cells producing 2HG: qHTS for the HT-1080-IDH1KD cell line. HT-1080 IDH1 knockdown viability, ATP luminescence, 48 h. Potency, µM (titrated, usually from 46.1 µM), inactives show top-dose activity, negative = toxicity, usual class: cytotoxic. actives 2% (n = 360,000). AID 686971, 2013;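 also: potency is read from the fitted curve at half-maximal effect; 0% = DMSO wells and -100% = cell-free medium wells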
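% activity derives from luminescence (CellTiter-Glo), normalised to DMSO and no-cell wells. HT-1080-IDH1KD cells, 750/well, had 48 h compound exposure at 37 °C.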
12-LOX inh = Primary qHTS assay for inhibitors of human arachidonate 12S-lipoxygenase (ALOX12): Round 2; actives 1.1% (n = 580,000); Polyunsaturated fatty acid lipoxygenase ALOX12 (Homo sapiens), P18054; AID 1671190, 2021; purified 12hLO, xylenol orange hydroperoxide absorbance; Potency, µM (doses to about 108 µM), for the others: top-dose activity change, negative = inhibition, most hits filed as inhibitors; also: potency is read from the fitted curve at half-maximal effect
Target sequence (P18054 whole entry, looked up): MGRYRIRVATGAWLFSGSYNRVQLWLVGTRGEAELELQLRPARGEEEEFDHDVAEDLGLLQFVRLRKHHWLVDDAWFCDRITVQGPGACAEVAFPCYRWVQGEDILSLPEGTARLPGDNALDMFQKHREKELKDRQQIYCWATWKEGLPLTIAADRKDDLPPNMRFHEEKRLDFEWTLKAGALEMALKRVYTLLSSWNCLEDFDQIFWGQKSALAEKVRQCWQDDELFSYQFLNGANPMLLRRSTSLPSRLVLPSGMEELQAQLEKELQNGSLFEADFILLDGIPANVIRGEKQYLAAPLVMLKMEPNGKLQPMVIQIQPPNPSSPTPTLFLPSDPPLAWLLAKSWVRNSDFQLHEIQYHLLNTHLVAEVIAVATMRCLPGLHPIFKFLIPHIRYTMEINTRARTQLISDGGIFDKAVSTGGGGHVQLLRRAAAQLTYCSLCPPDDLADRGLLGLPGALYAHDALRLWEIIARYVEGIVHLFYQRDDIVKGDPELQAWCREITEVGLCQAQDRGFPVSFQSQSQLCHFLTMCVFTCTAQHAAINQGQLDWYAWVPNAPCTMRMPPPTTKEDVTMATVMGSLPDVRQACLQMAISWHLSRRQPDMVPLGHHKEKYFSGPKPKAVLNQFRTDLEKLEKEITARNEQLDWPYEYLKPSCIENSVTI
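Purified human 12hLO (150 nM final) in 25 mM Hepes, 0.01% Triton X-100, pH 7.0 was preincubated 15 min at room temperature with compound. Then 40 uM arachidonic acid was added, 30 min. Hydroperoxide was read by Fe-XO absorbance ratio 573/405 nm.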
TDP1 cell noCPT = qHTS for Inhibitors of human tyrosyl-DNA phosphodiesterase 1 (TDP1): qHTS in cells in absence of CPT; Potency, µM (series often up to 46.2 µM), without a hit: top-dose activity change, negative = growth inhibition, usual class: inhibitors; actives 15% (n = 420,000); DT40 Tdp1-/- hTDP1 cells, no CPT, ATP luminescence, 48 h; also: potency is read from the fitted curve at half-maximal effect; nearly all actives have a fitted effect of over 55% in size
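Cells were dispensed at 400 per well, compounds added by pin tool, plates incubated ≥48 hr at 37 °C, then CellTiter-Glo added for 30 min at room temperature before luminescence reading. Line: DT40 Tdp1-/- complemented with hTDP1; camptothecin omitted.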
TDP1 cell CPT = qHTS for Inhibitors of human tyrosyl-DNA phosphodiesterase 1 (TDP1): qHTS in cells in presence of CPT | actives 12% (n = 420,000) | chicken DT40 Tdp1-/-;hTDP1 cells + 20 nM CPT, ATP luminescence, 48 h | Potency, µM (doses to about 46.2 µM), for the others: at the top dose activity change, negative = growth inhibition, most hits filed as inhibitors | AID 686979, 2013; also: potency is read from the fitted curve at half-maximal effect; nearly all actives have a fitted effect of over 55% in size
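Cell growth measured by CellTiter-Glo luminescence after a minimum 48 h, 37 C compound exposure with 20 nM CPT in Tdp1-knockout DT40 cells stably expressing hTDP1, seeded 400/well; qHTS titration format.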
* = called active by the depositor; i = inactive; ? = inconclusive; / = no result given; [ ] = another dose, or the depositor's remark. Unless noted, calls follow the shape of the dose curve; as a rule, active = well fitted curve in the direction sought with a large enough effect; inconclusive = small, poorly fitted or top-dose-only effect, or another doubt; inactive = no such curve, though single readings can be large; an effect the other way counts as inactive or inconclusive. Unless noted, % is scaled to controls: 0 for no effect and ±100 for the full control effect.

SMILES | IL1B secr inh | HT1080NT lethal | HT1080 IDH1KD tx | 12-LOX inh | TDP1 cell noCPT | TDP1 cell CPT
Cc1cccc(C(=O)Nc2ccc(C(=O)/C=C/c3ccncc3)cc2)c1 | 6 | ? | ? | ? | ? | ?
COC(=O)c1ccc2nc(-c3ccc(C#N)cc3)c(Cc3ccsc3)n2c1 | -6 | -6% | -19% | ? | 23µM* | ?
CNC(=O)c1c(C)nc2n1CCC(Nc1ccccc1C)C2 (stereo unspecified) | / | / | / | 6%[176 µM] | / | /
O=C(Nc1cccc(F)c1)c1cnc2c(c1)N(C(=O)Cc1cccc(C(F)(F)F)c1)CCC2 | / | / | / | 17% | / | /
COC(=O)C1=CN(CC(=O)Nc2ccccc2OC)S(=O)(=O)N=C1C | / | / | / | 1% | / | /
c1ccc(-c2cn3c(n2)CO[C@@H](CNCC2CCCCC2)C3)cc1 | / | / | / | 43%[176 µM] | / | /
CCN(CC)C1CCOC2(CCN(C(=O)c3cccnc3C)CC2)C1 (stereo unspecified) | / | / | / | 61% | / | /
CCS(=O)(=O)NCCc1csc2nc(-c3ccc(C)cc3)nn12 | / | / | / | 0% | ? | 16µM*
CCOc1cccc2cc(C(=O)NC(C)c3ccccc3)c(=N)oc12 (stereo unspecified) | i | -11% | 1% | -9% | 26µM* | ?
COc1ccc(-c2cc(=O)oc3c4c(ccc23)OCN(Cc2ccccc2)C4)cc1 | / | / | / | -19% | ? | 18µM*
Clc1cccc(CNc2ccn3nc(-c4ccccc4Cl)cc3n2)c1 | -73* | ? | ? | -3% | ? | ?
COc1ccc(-c2cc3n(n2)C(C(=O)Nc2ccccc2F)CC(=O)N3)cc1OC (stereo unspecified) | / | / | / | 3% | / | /
OCCC1CN(Cc2cnc(-c3ccc(Cl)cc3)nc2)CCN1C1CCCCC1 (stereo unspecified) | / | -2% | -12% | -8% | 21µM* | ?
CCCC(=O)O[C@@H]1C[C@@H](C)N(C(=O)c2ccccc2)c2ccc(C)cc21 | -3 | -10% | -15% | -5% | 21µM* | 21µM*
O=[N+]([O-])c1cccc(-c2ccc(C(=S)N3CCN(c4ccc(F)cc4)CC3)o2)c1 | -3 | 1% | 1% | -27% | -12% | -17%
CN(C)CCNc1oc(-c2ccc(F)cc2)nc1C#N | / | / | / | 23% | / | /
Cc1oc(C(O)c2cncnc2)nc1C(=O)Nc1ccc(N2CCOCC2)cc1 (stereo unspecified) | / | / | / | 8%[176 µM] | / | /
CC(=O)Nc1nc2n(n1)C(c1ccc(F)cc1)C=C(c1ccc(Cl)cc1)N2 (stereo unspecified) | / | / | / | 5% | ? | ?
CCOC(=O)c1c(CN2CCN(c3ccccc3)CC2)oc2cc(Br)c(O)cc12 | 13 | ? | -8% | ? | ? | ?
COc1ccccc1-c1cnc(Nc2cccc(N[S+](C)(=O)[O-])c2)c2c1CCO2 | / | / | / | -6%[176 µM] | / | /
Cc1c(Cl)cccc1NC(CC(=O)c1ccccc1)C(=O)O (stereo unspecified) | -3 | 4% | 2% | ? | ? | 15µM*
Cc1cc(C)cc(NS(=O)(=O)c2ccc3c(c2)CCCN3C(=O)C2CCC2)c1 | / | / | / | 10% | 21µM* | 23µM*
Cc1ccc(CNC(=O)c2cccc(Nc3nc4ccccc4n4nnnc34)c2)cc1 | / | / | / | -16% | 10µM* | 21µM*
C=CCn1c(-c2cccnc2)n[nH]c1=S | 10 | 10% | 16% | -22% | 1% | 0%
O=C(NCc1ccccc1)C12CN(Cc3ccccc3)CC1C(c1ccc([N+](=O)[O-])cc1)=NO2 (stereo unspecified) | ? | 2% | -2% | ? | ? | ?
SMILES | IL1B secr inh | HT1080NT lethal | HT1080 IDH1KD tx | 12-LOX inh | TDP1 cell noCPT | TDP1 cell CPT
COc1ccc(-c2nc3scc(CCNS(=O)(=O)c4ccc(F)c(C(F)(F)F)c4)n3n2)cc1OC | / | / | / | -24% | 13µM* | 15µM*
Cc1ccc(-c2nc3ccc(Cl)cn3c2Nc2ccccc2)o1 | / | 20% | 1% | / | ? | ?
COc1ccc(-c2cn(Cc3ccc([N+](=O)[O-])cc3)nn2)cc1 | 29 | 0% | -3% | 23% | ? | ?
COc1ccc(C(=O)N2CCCCCC2c2nnc(-c3ccccc3)o2)cn1 (stereo unspecified) | / | / | / | 10% | / | /
CCc1cnc2c(c1SCC(=O)NCc1ccc(C)cc1)c(=O)n(C)c(=O)n2C | / | / | / | -18% | ? | ?
COc1ccc(-c2sc3cc4c(cc3c2-c2ccc(OCCN3CCCCC3)cc2)OCO4)cc1 | 6 | -3% | 1% | / | 21µM* | 16µM*
Cc1ccccc1NC(=O)Cn1cnc2c(cnn2-c2ccc(F)cc2)c1=O | / | / | / | -25% | / | /
COCCCNC(=O)c1cc(C)nc2ccccc12 | / | / | / | 19% | / | /
CCC1(C)Nc2ccccc2C(=O)N1O (stereo unspecified) | 5 | ? | -29% | 0.63µM* | -12% | -22%
C=CCC[C@@H](Cc1ccc(F)cc1)C(=O)OC[C@@H](NC(=O)[C@H](CC=C)CC(=O)NCCO)C(C)(C)C | 5 | 12% | 2% | 2% | ? | ?
COC(=O)c1ccc2nc(-c3ccc(F)cc3)c(Cc3ccccc3)n2c1 | 1 | 8% | -1% | ? | 23µM* | 16µM*
Cc1cc(C)n(-c2nc3c(c(=O)n(CC(N)=O)c(=O)n3C)n2Cc2ccccc2C)n1 | / | / | / | -31% | / | /
COc1ccc(OC)c(CCNC(=O)CCCn2c(=O)c3cccn3c3ccc(F)cc32)c1 | / | / | / | -17% | 9.2µM* | 18µM*
Cc1cc(C(=O)CSc2nnc(-c3ccc(Cl)cc3)n2CC2CCCO2)c(C)n1C (stereo unspecified) | -2 | 0% | -7% | -2% | 23µM* | 12µM*
CCOc1ccc(NC(=O)CCc2nc(-c3ccc(C)n(C(C)C)c3=O)no2)cc1 | / | / | / | -2% | / | /

Compound activity deposited in PubChem by National Center for Advancing Translational Sciences (NCATS).
